Only some compounds are listed: those with a hit (about 5.3% of all), similar ones and a draw of the others.
HCV inhibitor = qHTS Assay for Inhibitors of Hepatitis C Virus (HCV) | Huh7.5.1 HCVcc-Cre infection, luciferase reporter, 44 h | 340,000 compounds, 3.4% hits | Potency, µM (titrated, usually from 41.8 µM), most hits filed as inhibitors | AID 651820, 2012; active = well fitted inhibition curve with a large enough effect; inconclusive = small, poorly fitted or top-dose-only effect, or another doubt; inactive = no such curve, though single readings can be large or run the other way
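Antiviral activity was scored by luciferase reporter output from cells infected with HCVcc-Cre (~0.5 moi) in presence of compound, 44 h infection period, cells seeded 1,000/well 4 h prior.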
FMDV antiviral = High Throughput Screening for Foot and Mouth Disease Virus Antivirals; 410,000 compounds, 1.2% hits; Potency, µM (doses to about 57.9 µM), actives largely listed as inhibitors; FMDV antiviral cell-based qHTS; AID 1159524, 2015; calls by dose curve; tested in HEK293T cells; note: read-out not given here; nearly all actives have a fitted effect of over 45% in size
VACV Venus inh = qHTS for Stage-Specific Inhibitors of Vaccinia Orthopoxvirus: Venus Reporter Primary qHTS; AID 720580, 2013; Potency, µM (highest dose often 36.5 µM), hits mostly inhibitors; Vaccinia virus Venus reporter expression, fluorescence; 330,000 compounds, 0.46% hits; calls by dose curve; tested in A549 cells; note: nearly all actives have a fitted effect of over 30% in size
MARV entry inh = qHTS for inhibitors of binding or entry into cells for Marburg Virus | 300,000 compounds, 1.8% hits | Potency, µM (series often up to 37.8 µM), usual class: inhibitors | Marburg virus pseudotyped entry inhibition, cell reporter | AID 540276, 2011; calls by dose curve; tested in HEK293 cells
VACV mCherry inh = qHTS for Stage-Specific Inhibitors of Vaccinia Orthopoxvirus: mCherry Reporter Primary qHTS; AID 720579, 2013; Vaccinia virus mCherry reporter infection, fluorescence; 310,000 compounds, 0.63% hits; Potency, µM (doses to about 36.5 µM), hits mostly inhibitors; calls by dose curve; tested in A549 cells; note: nearly all actives have a fitted effect of over 35% in size
LASV entry inh = qHTS for Inhibitors of binding or entry into cells for Lassa Virus; Lassa virus pseudotype entry inhibition, cell reporter; Potency, µM (top dose mostly 37.9 µM), actives largely listed as inhibitors; 300,000 compounds, 1.2% hits; calls by dose curve; tested in HEK293 cells; note: nearly all actives have a fitted effect of over 50% in size
A number is an active result; 0 = inactive; ? = inconclusive; - = no result shown; [ ] = dose if it differs, or a comment.

SMILES	HCV inhibitor	FMDV antiviral	VACV Venus inh	MARV entry inh	VACV mCherry inh	LASV entry inh
CCn1ncc(CNC(=O)CCSc2nc(-c3ccco3)cc(C(F)(F)F)n2)c1C	10µM	?	0	?	0[1.46 µM]	0
Cc1ccc(NN2C(=O)C=C(c3ccc(Cl)cc3)C2=O)cc1	0	39.8µM	?	?	?	?
CC(=O)C[C@H](O)CC(=O)[C@H]1OC(=O)[C@H](C)C/C=C\Cc2ccccc21	0	0	0	-	0	-
Cc1ccc(S(=O)(=O)N2CCN(c3nc(C(C)C)c4c(c3C#N)CC(C)(C)OC4)CC2)cc1	7.1µM	0	-	?	-	0
COc1ccc(NC(=O)N(C)C[C@H]2Oc3c(NC(=O)Nc4ccc(C(F)(F)F)cc4)cccc3C(=O)N([C@H](C)CO)C[C@@H]2C)cc1	6.31µM	0	?	-	0	-
Fc1ccc(/C=C/c2nccc3ccccc23)cc1	-	-	0	-	?	-
Cc1ccc(S(=O)(=O)N2CCN(c3nc(-n4cccn4)nc4ccccc34)CC2)cc1	-	-	0	-	0	-
COc1ccc(OC)c(-c2nc(C(=O)NCC3CCCO3)cc3c2[nH]c2ccccc23)c1 (centres undefined)	10µM	0	0	-	0	-
CCOC(=O)C1(CC2CC2)CCN(Cc2cc(Cl)c(O)c(OC)c2)CC1	0	0	0	?	0	?
Cc1ccc(Oc2nc3c(c(=O)n(Cc4ccccc4Cl)c(=O)n3C)n2C)cc1C	-	0	?	0	?	0
CN(C(=O)c1cc2nc(-c3ccc4c(c3)OCO4)cc(C(F)(F)F)n2n1)c1ccc(OC(F)(F)F)cc1	-	0	0	0	0	0
COc1ccc(Cl)cc1NC(=O)CN(C)C(=O)/C=C/c1ccco1	0	0	-	-	-	-
CCN1C(=O)[C@H]2[C@H]3CN=C(SC)N3[C@@](Cc3ccccc3)(C(=O)OC)[C@H]2C1=O	0.562µM	0	0	-	0	-
CCc1ccc(/C=C2\SC(=S)N(CCCC(=O)NC3=NCCS3)C2=O)cc1	-	14µM	0	-	0	-
O=C(Nc1nc2ccc(F)cc2s1)C1CCN(S(=O)(=O)c2cc([N+](=O)[O-])ccc2Cl)CC1	32µM	20µM	?	?	?	?
COC(=O)c1ccc2cc(OC)cc([N+](=O)[O-])c2n1	0	0	0	?	0	0
O=c1c(O)c(-c2cc(O)c(O)c(O)c2)oc2cc(O)cc(O)c12	0	0	0	22.3µM	0	?
O=C(NCCc1c[nH]c2ccccc12)c1cc2sccc2n1Cc1ccccc1	5µM	?	-	0	-	?
COc1cc(/C=C2\SC(=S)N(CCC(=O)Nc3cccc(O)c3)C2=O)cc(OC)c1OC	?	20µM	0	?	0	?
C=CCNc1sc(C(=O)c2ccccc2)c(N)c1-c1nc2ccccc2s1	0	0	?	?	0	?
O=C(C[n+]1ccccc1Cl)c1ccc2c(c1)CCCC2	-	-	0	-	0	-
Cc1ccc(NC(=O)c2ccc3c(c2)C(=O)N(CC2CCCO2)C3=O)cc1C (centres undefined)	0	0	0	0	0	0
O=C(Nc1cc(Cl)ccc1O)c1snnc1-c1ccccc1	18µM	20µM	-	?	-	?
CC[C@]1(c2cccc(C)c2)C(=O)N(C(=O)OC)N1C(=O)OC	0	?	?	-	11µM	-
Cc1ccc(CNC(=O)c2cc3c(s2)-c2ccc(Cl)cc2SC3)cc1	-	0	0	0	0	?
SMILES	HCV inhibitor	FMDV antiviral	VACV Venus inh	MARV entry inh	VACV mCherry inh	LASV entry inh
COC(=O)c1ccc(NC(=O)c2cc(-c3ccncc3)nc3ccccc23)cc1	10µM	0	-	-	-	-
COc1ccccc1-c1c(C)nn2c(N3CCC(C)CC3)cc(C)nc12	10µM	25µM	0	?	0	0
CCOc1ccc(CCN2C(=S)N([C@@H](Cc3ccc(O)cc3)CN3CCCC3CN3C(=S)NC[C@@H]3Cc3ccc(O)cc3)C[C@@H]2CC(C)C)cc1 (some centres undefined)	4.47µM	?	?	-	?	-
O=[N+]([O-])c1ccc(/C=N/Nc2nc(N3CCCCCC3)nc(N3CCCCCC3)n2)o1	?	?	0	?	?	?
O=C(Nc1ccccn1)c1ccc(Cl)c(S(=O)(=O)N2CCc3ccccc32)c1	?	25µM	-	-	-	-
S=C(NC1CC1)N1CCN(c2ccc(Cl)cc2)CC1	0	0	0	0	0	0
CN(C)S(=O)(=O)c1cccc(CSCc2cccc(S(=O)(=O)N(C)C)c2)c1	2.2µM	?	0	?	0	?
COC(=O)c1ccc(CCc2cc(O)ccc2O)cc1	4µM	0	0	?	?	13µM
CCOc1ccc(S(=O)(=O)N(C(=O)c2ccncc2)c2ccc3oc(C)c(C(=O)OC)c3c2)cc1	-	0	0[7.34 µM]	10µM	0[7.34 µM]	?
CCOC(=O)c1c(-c2ccc(C)o2)csc1NC(=S)NC(=O)c1ccccc1Br	?	0	0	0	0	0
COc1ccc(C(=O)Nc2ccc(C(=O)OCC(=O)c3ccccc3)cc2)cc1	0	0	0	?	0	?
CC1(C)CC(N2CCCC2)=CC(=[N+]2CCCCC2)C1	0	?	-	?	-	?

Screening results from PubChem BioAssay.
